According to PubChem BioAssay (EPA / NIEHS):
Results filed as inconclusive are left out. Activity calls are given as the source filed them. The calls were made as follows, unless noted: active = hit-call score of the fitted dose curve at least 0.9, where 1 is the maximum; inactive = score below 0.9.

Experiments:
[1] = target: Hepatocyte nuclear factor 6 (Homo sapiens) (UniProt Q9UBC0); assay: ATG_HNF6_CIS: Attagene CIS-FACTORIAL HepG2 Assay for human Hepatocyte Nuclear Factor 6 (HNF6) (AID 2282952); settings: HepG2 Attagene cis-factorial HNF6 reporter transcription; actives raise or lower the signal
Summary of the method: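 Multiplexed mRNA reporter assay in transfected HepG2; 24 h dosing; RT-PCR plus capillary electrophoresis fluorescence; DMSO-referenced bidirectional curve fitting.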

[2] = target: Heat shock factor protein 1 (Homo sapiens) (UniProt Q00613); assay: ATG_HSE_CIS: Attagene CIS-FACTORIAL HepG2 Assay for human Heat Shock Transcription Factor 1 (HSE) (AID 2282953); settings: HepG2 HSE cis-reporter, Attagene RNA transcription; actives raise or lower the signal
Summary of the method: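 Read-out: fluorescence of reporter-specific RT-PCR fragments separated by capillary electrophoresis. HepG2 carrying transfected cis-element reporter units; 24 h dosing; activity fitted in both directions relative to DMSO baseline.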

[3] = ATG_MRE_CIS: Attagene CIS-FACTORIAL HepG2 Assay for human Metal Responsive Element (MRE) (AID 2282954); settings: HepG2 MRE cis-reporter transcription, Attagene multiplex; actives raise or lower the signal
Summary of the method: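 After a 24 h chemical exposure, transiently transfected HepG2 cells yield RNA whose reporter sequences are amplified, FAM-labelled and sized by capillary electrophoresis. Curves are fitted bidirectionally relative to DMSO.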

[4] = ATG_PBREM_CIS: Attagene CIS-FACTORIAL HepG2 Assay for human Phenobarbital-responsive Enhancer Module (PBREM) (AID 2282955); settings: HepG2 PBREM cis-reporter, Attagene multiplexed transcription; actives raise or lower the signal
Summary of the method: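 After a 24 h incubation with test chemical, transfected HepG2 cells yield total RNA; reporter-specific RT-PCR products are fluorescently labelled, HpaI-digested and resolved by capillary electrophoresis against ROX size standards.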

[5] = target: Paired box protein Pax-6 (Homo sapiens) (UniProt P26367); assay: ATG_Pax6_CIS: Attagene CIS-FACTORIAL HepG2 Assay for human Paired Box 6 (PAX6) (AID 2282956); settings: HepG2 CIS-FACTORIAL PAX6 reporter transcription, RNA readout; actives raise or lower the signal
Summary of the method: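 After twenty-four hours of chemical exposure, transfected HepG2 cells are harvested for RNA. Cis-promoter reporter transcripts are amplified, fluorescently labelled and sized by capillary electrophoresis, with gain and loss of signal scored against DMSO.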

[6] = ATG_PXRE_CIS: Attagene CIS-FACTORIAL HepG2 Assay for human Pregnane X Receptor Element (PXRE) (AID 2282957); settings: HepG2 Attagene CIS-FACTORIAL PXRE reporter, mRNA; actives raise or lower the signal
Summary of the method: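 Cells: HepG2, transiently transfected reporter units under cis promoter control. Exposure: 24 h. Detection: reporter mRNA via RT-PCR/CE fluorescence; bidirectional fitting, DMSO-referenced.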

[7] = ATG_RORE_CIS: Attagene CIS-FACTORIAL HepG2 Assay for human RAR-related Orphan Receptor Element (RORE) (AID 2282959); settings: HepG2 Attagene cis-factorial RORE reporter, mRNA; actives raise or lower the signal
Summary of the method: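 Fluorescence intensity of reporter-specific cDNA fragments, separated by capillary electrophoresis, gives the signal. Source: HepG2 liver cells transiently transfected with cis-element reporters and exposed 24 h; DMSO-normalized bidirectional fit.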

[8] = ATG_Sox_CIS: Attagene CIS-FACTORIAL HepG2 Assay for human SRY-box transcription factor (SOX) (AID 2282960); settings: HepG2 Attagene cis-factorial SOX reporter, mRNA; actives raise or lower the signal
Summary of the method: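 After 24 h of chemical treatment, transfected HepG2 reporter cells are lysed for total RNA. Transcript levels come from RT-PCR with labelled primer extension and capillary electrophoresis, analysed bidirectionally versus DMSO.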

[9] = target: Transcription factor Sp1 (Homo sapiens) (UniProt P08047); assay: ATG_Sp1_CIS: Attagene CIS-FACTORIAL HepG2 Assay for human Specificity Protein 1 (Sp1) (AID 2282961); settings: HepG2 Sp1 cis-reporter transcription, actives raise or lower the signal
Summary of the method: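 Sp1-driven reporter mRNA, read as capillary electrophoresis fluorescence after RT-PCR, in transiently transfected HepG2 cells dosed for 24 h; signal change in either direction relative to DMSO.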

[10] = ATG_SREBP_CIS: Attagene CIS-FACTORIAL HepG2 Assay for human Sterol Regulatory Element Binding (SREBP) (AID 2282962); settings: HepG2 Attagene cis-factorial SREBP reporter, mRNA; actives raise or lower the signal
Summary of the method: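 Twenty-four hours after chemical dosing of transfected HepG2 cultures, reporter RNA was converted to cDNA, amplified, end-labelled with 6-FAM and resolved by capillary electrophoresis. Responses were fitted relative to DMSO.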

[11] = target: Signal transducer and activator of transcription 3 (Homo sapiens) (UniProt P40763); assay: ATG_STAT3_CIS: Attagene CIS-FACTORIAL HepG2 Assay for human Signal Transducer and Activator of Transcription 3 (STAT3) (AID 2282963); settings: HepG2, Attagene cis-factorial STAT3 reporter transcription; actives raise or lower the signal
Summary of the method: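 After a 24 h compound incubation, total RNA from MRTU-transfected HepG2 cells was converted to cDNA and reporter sequences PCR-amplified, labelled and profiled by capillary electrophoresis. Gain and loss of signal were referenced to DMSO.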

[12] = ATG_TA_CIS: Attagene CIS-FACTORIAL HepG2 Assay for human TA Basal Promoter (AID 2282964); settings: HepG2 Attagene CIS-factorial TA basal promoter reporter; actives raise or lower the signal
Summary of the method: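 Transfected HepG2, 24 h compound exposure; RNA → RT-PCR → FAM primer extension → HpaI cut → CE fluorescence. Gain/loss-of-signal fitted against DMSO negative control. Background-control readout.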

[13] = ATG_TCF_b_cat_CIS: Attagene CIS-FACTORIAL HepG2 Assay for human T-Cell-Factor with beta-catenin (TCF/b-cat) (AID 2282965); settings: HepG2 TCF/beta-catenin cis-reporter transcription, actives raise or lower the signal
Summary of the method: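 Measured: reporter mRNA in HepG2 transiently transfected with cis-promoter reporter units, 24 h after chemical addition. Fitting was bidirectional, DMSO as negative control.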

[14] = ATG_TAL_CIS: Attagene CIS-FACTORIAL HepG2 Assay for human TAL Basal Promoter (AID 2282966); settings: HepG2 Attagene cis-factorial TAL promoter reporter; actives raise or lower the signal;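 also: background control endpoint measuring basal TAL promoter reporter mRNA not a specific factor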
Summary of the method: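 RT-PCR plus capillary electrophoresis quantifies reporter mRNA induction in transiently transfected HepG2 cells after 24 h chemical treatment. DMSO serves as negative control and baseline for bidirectional fitting.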

[15] = ATG_TGFb_CIS: Attagene CIS-FACTORIAL HepG2 Assay for human Transforming Growth Factor (TGF) (AID 2282967); settings: HepG2 Attagene CIS TGFb reporter, mRNA transcription; actives raise or lower the signal
Summary of the method: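 Readout: fluorescently labeled reporter cDNA fragments resolved by capillary electrophoresis after RT-PCR. Transfected HepG2 cells dosed for 24 h; endogenous TF activity at TGFB1-linked cis element; gain or loss fitted relative to DMSO.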

[16] = ATG_VDRE_CIS: Attagene CIS-FACTORIAL HepG2 Assay for human Vitamin D Receptor Element (VDRE) (AID 2282968); settings: HepG2 VDRE cis-reporter transcription, actives raise or lower the signal
Summary of the method: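 In transiently transfected HepG2 liver cells, gain or loss of reporter mRNA after 24 h exposure is scored relative to DMSO, using fluorescence detection by capillary electrophoresis of RT-PCR products.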

[17] = target: Estrogen receptor (Homo sapiens) (UniProt P03372); assay: ATG_ERa_TRANS: Attagene TRANS-FACTORIAL HepG2 Assay for human Estrogen Receptor alpha (ERa) (AID 2282970; active = hit-call score of the fitted dose curve at least 0.9, where 1 is the maximum); settings: HepG2 Attagene TRANS ERa GAL4 reporter, mRNA
Summary of the method: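 Cells: HepG2, transiently transfected. Construct: GAL4-UAS reporter units regulated by exogenous NR-Gal4 chimeras. Time: 24 h. Detection: reporter mRNA by RT-PCR, capillary electrophoresis, fluorescence. Baseline: DMSO, upward fitting.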

[18] = ATG_PPRE_CIS: Attagene CIS-FACTORIAL HepG2 Assay for human Peroxisome Proliferator-activated Response Element (PPRE) (AID 2282958); settings: HepG2 PPRE cis-element reporter, Attagene transcription factor profiling; actives raise or lower the signal
Summary of the method: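 Multiplexed reporter transcription units under cis-regulatory promoters were transfected into HepG2 cells to capture endogenous factor activity. A 24 h incubation preceded RNA isolation and fluorescent RT-PCR fragment analysis.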

[19] = target: Nuclear receptor subfamily 1 group I member 3 (Homo sapiens) (UniProt Q14994); assay: ATG_CAR_TRANS: Attagene TRANS-FACTORIAL HepG2 Assay for human Constitutive Androstane Receptor (CAR) (AID 2282969; active = hit-call score of the fitted dose curve at least 0.9, where 1 is the maximum;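 also: activators raise reporter mRNA above DMSO so AC50 marks induction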); settings: HepG2 Attagene TRANS-FACTORIAL CAR reporter
Summary of the method: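 Readout is reporter mRNA induction, quantified by fluorescent primer extension and capillary electrophoresis after RT-PCR. Cells were HepG2 transiently carrying chimeric NR-Gal4 constructs with GAL4-UAS reporters, treated for 24 h; activity scored upward from DMSO.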

Measured: AC50

Chain of Signal transducer and activator of transcription 3 (Homo sapiens) (P40763 whole entry, looked up): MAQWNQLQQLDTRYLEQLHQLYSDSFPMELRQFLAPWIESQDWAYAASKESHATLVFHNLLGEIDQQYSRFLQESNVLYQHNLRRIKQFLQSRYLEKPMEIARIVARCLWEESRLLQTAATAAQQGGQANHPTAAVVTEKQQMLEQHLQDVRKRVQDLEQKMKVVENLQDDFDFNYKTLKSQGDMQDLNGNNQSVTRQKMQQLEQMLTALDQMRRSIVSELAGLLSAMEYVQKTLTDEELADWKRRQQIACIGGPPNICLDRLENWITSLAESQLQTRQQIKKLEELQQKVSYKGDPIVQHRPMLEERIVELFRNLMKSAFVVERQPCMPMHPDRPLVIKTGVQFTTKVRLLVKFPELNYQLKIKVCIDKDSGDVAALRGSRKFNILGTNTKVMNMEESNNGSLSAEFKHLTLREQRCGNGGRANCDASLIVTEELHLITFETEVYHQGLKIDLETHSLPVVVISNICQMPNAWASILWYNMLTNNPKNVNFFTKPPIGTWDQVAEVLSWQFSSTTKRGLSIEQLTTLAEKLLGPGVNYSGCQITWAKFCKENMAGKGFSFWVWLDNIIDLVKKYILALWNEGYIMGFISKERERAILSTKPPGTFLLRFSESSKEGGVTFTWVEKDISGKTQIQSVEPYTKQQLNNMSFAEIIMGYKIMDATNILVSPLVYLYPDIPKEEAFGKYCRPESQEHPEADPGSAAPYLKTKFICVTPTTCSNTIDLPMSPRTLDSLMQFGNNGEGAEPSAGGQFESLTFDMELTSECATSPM
Chain of Heat shock factor protein 1 (Homo sapiens) (Q00613 whole entry, looked up, the tested form may be a part): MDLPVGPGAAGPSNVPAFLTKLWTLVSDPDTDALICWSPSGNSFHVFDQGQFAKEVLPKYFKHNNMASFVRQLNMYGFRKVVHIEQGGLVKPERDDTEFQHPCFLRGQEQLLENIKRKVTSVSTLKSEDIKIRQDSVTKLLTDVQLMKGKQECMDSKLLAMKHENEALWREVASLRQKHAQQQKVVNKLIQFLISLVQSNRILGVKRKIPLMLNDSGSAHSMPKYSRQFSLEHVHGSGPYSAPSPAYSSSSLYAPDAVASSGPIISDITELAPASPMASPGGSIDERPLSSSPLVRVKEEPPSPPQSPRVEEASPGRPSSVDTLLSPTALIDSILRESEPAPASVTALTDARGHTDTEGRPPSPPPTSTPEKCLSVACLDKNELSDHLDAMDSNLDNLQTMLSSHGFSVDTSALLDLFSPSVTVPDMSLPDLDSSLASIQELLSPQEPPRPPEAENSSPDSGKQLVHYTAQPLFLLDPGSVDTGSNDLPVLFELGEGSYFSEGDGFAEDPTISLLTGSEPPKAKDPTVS
Chain of Nuclear receptor subfamily 1 group I member 3 (Homo sapiens) (Q14994 whole entry, looked up, the tested form may be a part): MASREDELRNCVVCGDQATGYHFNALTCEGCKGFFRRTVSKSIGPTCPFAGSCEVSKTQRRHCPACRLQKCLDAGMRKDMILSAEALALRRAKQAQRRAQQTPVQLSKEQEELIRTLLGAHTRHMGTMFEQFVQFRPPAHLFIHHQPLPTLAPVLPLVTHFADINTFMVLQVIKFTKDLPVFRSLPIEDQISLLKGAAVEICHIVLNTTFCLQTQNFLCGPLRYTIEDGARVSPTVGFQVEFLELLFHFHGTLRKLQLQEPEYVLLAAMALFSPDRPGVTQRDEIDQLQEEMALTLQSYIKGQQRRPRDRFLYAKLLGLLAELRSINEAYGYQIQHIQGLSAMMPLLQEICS
Chain of Transcription factor Sp1 (Homo sapiens) (P08047 whole entry, looked up): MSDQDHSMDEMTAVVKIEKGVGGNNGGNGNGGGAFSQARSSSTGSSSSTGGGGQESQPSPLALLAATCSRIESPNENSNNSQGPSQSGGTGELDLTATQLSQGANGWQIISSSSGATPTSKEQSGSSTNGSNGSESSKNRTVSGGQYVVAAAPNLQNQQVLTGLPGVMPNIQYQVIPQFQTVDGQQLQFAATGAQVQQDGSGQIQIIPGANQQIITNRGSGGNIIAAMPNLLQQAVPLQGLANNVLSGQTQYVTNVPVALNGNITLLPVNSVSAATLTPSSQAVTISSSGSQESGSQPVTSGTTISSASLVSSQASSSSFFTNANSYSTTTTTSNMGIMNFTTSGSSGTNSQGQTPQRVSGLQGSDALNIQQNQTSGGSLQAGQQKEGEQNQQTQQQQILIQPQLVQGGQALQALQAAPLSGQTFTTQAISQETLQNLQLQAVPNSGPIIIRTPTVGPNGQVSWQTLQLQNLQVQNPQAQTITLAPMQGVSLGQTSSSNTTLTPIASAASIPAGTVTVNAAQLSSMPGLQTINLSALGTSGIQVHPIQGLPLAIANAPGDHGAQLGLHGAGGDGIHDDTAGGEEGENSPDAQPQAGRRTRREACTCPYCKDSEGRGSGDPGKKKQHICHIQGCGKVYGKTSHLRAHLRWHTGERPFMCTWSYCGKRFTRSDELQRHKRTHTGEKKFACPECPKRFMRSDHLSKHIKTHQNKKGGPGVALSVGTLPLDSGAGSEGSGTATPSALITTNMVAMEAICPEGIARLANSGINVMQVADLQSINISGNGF
Chain of Paired box protein Pax-6 (Homo sapiens) (P26367 whole entry, looked up): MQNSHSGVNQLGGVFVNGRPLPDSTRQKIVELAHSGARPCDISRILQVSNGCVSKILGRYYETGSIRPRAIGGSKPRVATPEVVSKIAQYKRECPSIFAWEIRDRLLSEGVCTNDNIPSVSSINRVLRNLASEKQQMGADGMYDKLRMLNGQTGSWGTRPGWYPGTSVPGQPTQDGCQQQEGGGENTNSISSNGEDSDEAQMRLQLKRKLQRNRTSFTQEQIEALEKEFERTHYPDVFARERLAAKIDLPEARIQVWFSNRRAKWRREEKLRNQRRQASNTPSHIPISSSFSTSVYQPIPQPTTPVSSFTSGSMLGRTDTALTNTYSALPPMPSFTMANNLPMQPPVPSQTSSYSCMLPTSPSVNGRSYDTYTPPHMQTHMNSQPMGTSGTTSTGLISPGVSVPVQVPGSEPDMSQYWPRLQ
Chain of Estrogen receptor (Homo sapiens) (P03372 whole entry, looked up, the tested form may be a part): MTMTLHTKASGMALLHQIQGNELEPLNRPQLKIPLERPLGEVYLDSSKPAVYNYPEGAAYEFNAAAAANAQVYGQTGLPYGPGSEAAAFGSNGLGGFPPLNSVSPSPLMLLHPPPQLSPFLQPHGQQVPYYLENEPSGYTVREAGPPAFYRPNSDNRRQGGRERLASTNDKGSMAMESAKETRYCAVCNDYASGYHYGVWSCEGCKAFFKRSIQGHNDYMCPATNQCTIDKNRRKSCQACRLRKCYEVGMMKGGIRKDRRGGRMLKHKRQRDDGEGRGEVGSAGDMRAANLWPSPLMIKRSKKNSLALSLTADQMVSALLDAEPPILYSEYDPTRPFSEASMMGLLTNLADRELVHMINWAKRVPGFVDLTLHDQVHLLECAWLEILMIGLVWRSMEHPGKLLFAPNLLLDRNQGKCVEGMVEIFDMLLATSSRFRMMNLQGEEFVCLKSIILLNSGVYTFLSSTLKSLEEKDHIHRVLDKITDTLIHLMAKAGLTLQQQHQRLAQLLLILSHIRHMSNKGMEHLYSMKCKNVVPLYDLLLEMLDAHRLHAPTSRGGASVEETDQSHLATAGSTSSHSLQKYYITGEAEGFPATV
Chain of Hepatocyte nuclear factor 6 (Homo sapiens) (Q9UBC0 whole entry, looked up): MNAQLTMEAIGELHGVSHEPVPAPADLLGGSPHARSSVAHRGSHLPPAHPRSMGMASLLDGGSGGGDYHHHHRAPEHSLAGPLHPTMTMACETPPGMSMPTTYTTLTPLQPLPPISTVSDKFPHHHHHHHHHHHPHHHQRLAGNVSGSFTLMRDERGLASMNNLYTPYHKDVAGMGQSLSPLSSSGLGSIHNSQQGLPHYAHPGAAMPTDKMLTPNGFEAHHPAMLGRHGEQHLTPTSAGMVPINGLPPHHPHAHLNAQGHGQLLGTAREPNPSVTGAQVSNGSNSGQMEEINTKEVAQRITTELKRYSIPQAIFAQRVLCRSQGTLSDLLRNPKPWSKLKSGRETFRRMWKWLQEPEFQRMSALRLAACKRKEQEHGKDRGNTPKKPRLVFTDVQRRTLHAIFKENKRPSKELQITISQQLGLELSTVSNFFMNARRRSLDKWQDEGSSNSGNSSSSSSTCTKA

O=C(NC(=O)c1c(F)cccc1F)Nc1cc(Cl)c(OC(F)(F)C(F)C(F)(F)F)cc1Cl (stereo not given)
not listed: [18] | [19]
inactive: all other assays above

CCOP(=S)(OCC)O/N=C(\C#N)c1ccccc1
active: [6] 2.2 µM | [18] 7.85 µM
not listed: [3] | [4] | [11] | [17] | [19]
inactive: all other assays above

CCOc1cc(C=O)ccc1O
not listed: [17] | [18]
inactive: all other assays above

CCCCN(CCCCO)N=O
active: [6] 35.3 µM | [17] 8.41 µM
not listed: [12] | [16]
inactive: all other assays above

C[N+](C)(C)Cc1ccccc1
not listed: [4] | [5] | [7] | [18] | [19]
inactive: all other assays above

O=S1(=O)OC(c2cc(Br)c(O)c(Br)c2)(c2cc(Br)c(O)c(Br)c2)c2ccccc21
active: [6] 24.5 µM | [18] 57.4 µM | [7] 93 µM | [13] 121 µM
not listed: [3] | [12] | [17] | [19]
inactive: all other assays above

CCCSP(=S)(OCC)Oc1ccc(Cl)cc1Cl (stereo not given)
active: [6] 2.72 µM | [15] 137 µM
not listed: [16] | [17]
inactive: all other assays above

ClCc1ccccc1Cl
inactive: [4] | [7] | [10] | [12] | [13] | [14] | [15]
active: [1] 100 µM | [2] 164 µM | [5] 100 µM | [6] 38.3 µM | [8] 120 µM | [9] 100 µM | [16] 100 µM

c1csc(-c2ccc(-c3cccs3)s2)c1
active: [3] 3.99 µM | [4] 2.58 µM | [6] 5.21 µM | [18] 2.09 µM | [12] 4.42 µM | [15] 6.2 µM | [16] 3.41 µM | [17] 4.23 µM
inactive: [1] | [5] | [8] | [9] | [10] | [13] | [14]

CCCCC(CC)C(=O)Cl (stereo not given)
not listed: [5] | [11] | [12] | [16] | [19]
inactive: all other assays above

N#CS
not listed: [4] | [17] | [19]
inactive: all other assays above

O=S(=O)(C(Cl)(Cl)Cl)C(Cl)(Cl)Cl
inactive: [1] | [4] | [18] | [11] | [14] | [15] | [17]
active: [2] 7.93 µM | [3] 16.5 µM | [5] 16 µM | [6] 11.1 µM | [8] 11.1 µM | [9] 11.1 µM | [10] 16.8 µM | [13] 7.46 µM

C[C@]12CC[C@@H](O)C[C@@H]1CC[C@@H]1[C@@H]2CC[C@]2(C)C(=O)CC[C@@H]12
active: [6] 6.91 µM
not listed: [4] | [17] | [18] | [19]
inactive: all other assays above
